Measurements: ChEMBL document CHEMBL1157539, “Thousands of chemical starting points for antimalarial lead identification” (Nature, 2010)

Tested on: HepG2
Assay: GSK_TCMDC: Percent inhibition of human HepG2 cell line. Test compounds present at 10uM.
Format: functional

| SMILES | Inhibition [%] |
| --- | --- |
| NC(=O)c1cccc(C(=O)Nc2cccc(-c3cccc(-c4nc5ccccc5[nH]4)c3)c2)c1 | 32 |
| c1ccc(CN2CCC(Nc3ccc(-c4c[nH]nc4-c4ccccn4)nc3)CC2)cc1 | 1 |
| CC[C@@]1(O)C(=O)OCc2c1cc1n(c2=O)Cc2c-1nc1cc3c(cc1c2CN1CCN(C)CC1)OCCO3.Cl | 79 |
| O=C(NCc1ccc(Cl)c(Cl)c1)c1ccc(C2CCCN(Cc3ccc4[nH]cnc4c3)C2)cc1 (stereo not given) | 9 |
| O=C(O)C(F)(F)F.O=c1ccc2ccc(F)c3c2n1CC3CN1CCC(NCc2cccc(-c3cccs3)c2)CC1 (stereo not given) | 17 |
| O=[N+]([O-])c1ccc2ncnc(Nc3ccc(F)c(Cl)c3)c2c1 | 0 |
| Fc1ccc2c(NN=Cc3ccc(Cl)cc3)ccnc2c1 | 7 |
| N=C(/N=C(/NCCCCCCN/C(=N\C(=N)Nc1ccc(Cl)cc1)N1CCCCC1)N1CCCCC1)Nc1ccc(Cl)cc1 | 0 |
| CC(C)Sc1ccc(Cl)cc1CON1C(=N)N=C(N)NC1(C)C.Cl | 66 |
| CCCC(=O)c1cnc2c(Oc3cc(Cl)ncn3)cccc2c1Nc1ccccc1C | 6 |
| CC1(CCCCN2CCC(Oc3ccc(F)cc3F)CC2)C(=O)Nc2ccccc21.Cl (stereo not given) | 6 |
| Cc1cccc2nc(-c3cccc(-c4ccc(CNCCNC(=O)c5ccnn5C)cc4)c3)[nH]c12.O=C(O)C(F)(F)F | 21 |
| Cc1cc(N2CCC(N(C)C)C2)nc(Nc2ccc(Cl)cc2)n1 (stereo not given) | 11 |
| COc1cc2nc(N3CCC(CNC(=O)c4ccc(-c5ccc(C(=O)N(C)C)cc5)c(OCCO)c4)CC3)nc(N)c2cc1OC | 10 |
| COc1ccc(-c2nc(NC(=O)CSc3ccccc3)sc2C)cc1 | 6 |
| O=C(Nc1ccc(Cl)cc1)c1cc(Cl)ccc1NC(=O)C1(c2ccc(Cl)cc2)CCCC1 | 13 |
| COc1ccc2[nH]cc(C3CCN(CCCCCNC(=O)c4ccc(-c5ccccc5)cc4)CC3)c2c1 | 50 |
| COc1ccc(CCn2c(=N)c(C(=O)NCc3ccc(C)cc3)cc3c(=O)n4ccccc4nc32)cc1 | 13 |
| CC(C)(C)c1ccc(CN2CCC(NC(=O)c3ccc(-c4cccc(C(F)(F)F)c4)s3)CC2)cc1.O=C(O)C(F)(F)F | 97 |
| CCOc1cc(C(=O)NCc2ccc(Cl)c(Cl)c2)ccc1-c1nc2cc(Cl)ccc2[nH]1 | 10 |

| SMILES | Inhibition [%] |
| --- | --- |
| O=C(Nc1ccc(-c2nc3ccccc3[nH]2)cc1)C1CCN(Cc2cccc(F)c2F)CC1 | 23 |
| CC(CN(C)C)C(=O)Nc1ccc(-c2ccc(-c3nc4cc(C(F)(F)F)ccc4[nH]3)cc2)cc1 (stereo not given) | 14 |
| Br.CC1(C)NC(N)=NC(=N)N1OCCSCCON1C(=N)N=C(N)NC1(C)C | 34 |
| CCCC(=O)NC(NC(=S)Nc1ccc([N+](=O)[O-])cc1)C(Cl)(Cl)Cl (stereo not given) | 10 |
| Clc1ccc(-c2cc(-c3csc(NCCN4CCOCC4)n3)on2)c(Cl)c1 | 39 |
| COc1ccc(C2CC(c3ccccc3O)=NN2C(=O)c2ccco2)cc1OC (stereo not given) | 11 |
| O=C(Nc1cccc(CN2CCN(C(=O)c3cccc(Cl)c3)CC2)c1)c1ccco1.O=C(O)C(F)(F)F | 7 |
| Oc1c(C(Nc2ccccn2)c2ccc(Cl)cc2Cl)ccc2cccnc12 (stereo not given) | 42 |
| Cc1cccc2nc(-c3ccc(-c4ccc(NC(=O)C(C)CN(C)C)cc4)s3)[nH]c12 (stereo not given) | 23 |
| COc1ccc(C(=O)CCC(=O)N(Cc2ccc(-c3ccc(CNCCc4ccc(S(C)(=O)=O)cc4)cn3)cc2)C2CC3CCC2C3)cc1F.O=C(O)C(F)(F)F (stereo not given) | 5 |
| COc1ccc(C(=O)COc2cccc(/C=C/C(=O)O)c2)cc1OC | 44 |
| COc1ccc(CNC2CCCC2)cc1-c1ccc(S(=O)(=O)NCCN2CCCC2)s1.O=C(O)C(F)(F)F | 17 |
| CCNc1cc(C(=O)N[C@@H](Cc2ccccc2)[C@H](O)CNCCCc2ccc(OC)cc2)cc(N2CCCC2=O)c1.O=C(O)C(F)(F)F | 4 |
| COc1ccc(-c2nonc2NC(=O)c2ccc(C(C)(C)C)cc2)cc1OC | 0 |
| CS(=O)(=O)Cc1cccc(Nc2ncc(Cl)c(Nc3cccnc3C(N)=O)n2)c1.Cl | 56 |
| Cl.NC1=NC(c2ccccc2)N(OCc2ccccc2)C(N)=N1 (stereo not given) | 5 |
| O=C(/C=C/c1ccc(Cl)c(Cl)c1)NCCCCCN1CCC(NC(=O)Nc2ccc(C(F)(F)F)cc2)C1 (stereo not given) | 11 |
| O=C(O)CCSSc1cccc[n+]1[O-] | 100 |
| O=C(Nc1ccc(OC(F)(F)F)cc1)Nc1ccc([N+](=O)[O-])cc1 | 41 |
| COc1ccc2ccc(F)c(CC(=O)N3CCOC(CNCc4cccc(-c5ccc(F)cc5)n4)C3)c2n1 (stereo not given) | 5 |
